# Experimental data reported in PubChem BioAssay (Tox21).
# Where “and” joins values, the source holds several entries; their conditions need not be identical. Equal entries are not always repeated. Inconclusive results are not listed. Entries that show only a call come without a potency. Calls of active or inactive are those of the source. The call rests on the fitted dose curve; in most records, active means well fitted cell-killing curve with a large enough effect in the repeat runs; inconclusive means weak or mixed curves, or effect the other way; inactive means no such curve, though single readings can be large or run the other way.
# Assay: qHTS assay to identify small molecule antagonists of the thyroid receptor (TR) signaling pathway - cell viability counter screen (AID 743064); further: nearly all actives have a fitted effect of over 50% in size
# Conditions: GH3.TRE-Luc viability, CellTiter-Fluor, 24 h; series mostly up to 70.3 µM
# Source text: National Center for Advancing Translational Sciences [NCATS]
# NIH Chemical Genomics Center [NCGC]
# U.S. Environmental Protection Agency [EPA]
# National Institutes of Environmental Health Sciences [NIEHS]
# National Toxicology Program [NTP]
# U.S. Food and Drug Administration [FDA]
# Thyroid receptor (TR), a nuclear hormone receptor, plays an important role in development, proliferation, differentiation, metabolism, brain function, and cardiovascular system. […] To profile the Tox21 10K compound library in TR signaling, a cell-based GH3-TRE-Luc assay (GH3.TRE-Luc cell line, developed by the laboratory of Dr. Albertinka J. Murk, Wageningen University) was used to measure the inhibition of TR. GH3 (rat pituitary tumor) cells stably expressing a TR activity sensor consisting of two TR response elements and a luciferase reporter gene. The cytotoxicity of the Tox21 compound library against the GH3.TRE-Luc cell line was tested in parallel by measuring the cell viability using CellTiter-Fluor assay (Promega, Madison, WI) in the same wells.
# Tox21 Assay Protocol Summary:
# GH3.TRE-Luc cells were dispensed at 1500 cells/4 uL/well into 1536-well white solid bottom plates using a Multidrop Combi dispenser (Thermo Fisher Scientific Inc., Waltham, MA). After the assay plates were incubated at 37 C for 4 hours, 23 nL of library compound or DMSO controls was transferred to the assay plates by a pintool station (Kalypsys, San Diego, CA), followed by addition of 1 ul of T3 (1 nM, final concentration in the wells) to stimulate TR transactivation. The assay plates were incubated at 37 C for 23.5 h, and then 1 uL of CellTiter-Fluor reagent (Promega, Madision, WI) of measuring cytotoxicity was added to each well using a Bioraptr Flying Reagent Dispenser (FRD) workstation (Beckman Coulter, Indianapolis, IN, USA). The plates were incubated at 37C and 5% CO2 for additional 30 min, and fluorescence intensity was measured by a ViewLux plate reader (PerkinElmer, Shelton, CT).
# Potency means the concentration at half of the fitted maximal effect.
Structure (SMILES),Potency,"activity change, negative = cytotoxic"
CCC[CH2][Sn]([CH2]CCC)([CH2]CCC)[CH2]CCC,30.6 µM (active),–
COc1nc(C)nc(NC(=O)NS(=O)(=O)c2ccccc2Cl)n1,inactive,–
CCN1CCC2(CC1)COc1cc3c(cc12)N(C(=O)c1ccc(-c2ccc(-c4nnc(C)o4)cc2C)cc1)CC3,14.2 µM (active),–
CCC(C)Br (stereo not given),inactive,–
[C-]1=CC=CC1.[Cl][Zr+2][Cl].c1cc[cH-]c1,inactive,–
CC(=O)[O][Pb]([c]1ccccc1)([c]1ccccc1)[c]1ccccc1,0.686 µM (active),–
CNC(=O)O/N=C(\C)C(C)S(C)(=O)=O (stereo not given),inactive,–
O=S1(=O)OCC2C(CO1)C1(Cl)C(Cl)=C(Cl)C2(Cl)C1(Cl)Cl (stereo not given),54.5 µM (active),–
CC(Cc1ccc(O)cc1)NCC(O)c1cc(O)cc(O)c1 (stereo not given),inactive,–
CCOC(=O)CCN(SN(C)C(=O)Oc1cccc2c1OC(C)(C)C2)C(C)C,inactive,–
CC(C)N(C(=O)CCl)c1ccccc1,27.3 µM (active) and 34.4 µM (active),–
CCCCn1cc[n+](C)c1.[Cl][Fe-]([Cl])([Cl])[Cl],inactive,–
C1=CCC=C1,inactive,–
Nc1ccc(N=Nc2ccccc2)cc1,56.1 µM (active),–
CN1[C@@H]2CC[C@H]1CC(O)C2 (stereo not given in full),inactive,–
O=NN(CCO)CCO,inactive,–
COC(=O)N(OC)c1ccccc1COc1ccn(-c2ccc(Cl)cc2)n1,61.1 µM (active),–
Clc1ccc(C2(Cn3cncn3)OCCO2)c(Cl)c1,inactive,–
CC[C@]1(O)CC[C@H]2[C@@H]3CCC4=CCCC[C@@H]4[C@H]3CC[C@@]21C,inactive,–
CCCCC/C=C\C/C=C\C/C=C\C/C=C\CCCC(=O)NCC(=O)O,–,12.7% [at 8.44 µM] (inactive)

Structure (SMILES),Potency,"activity change, negative = cytotoxic"
CC(O)C(=O)[O][Hg][c]1ccccc1 (stereo not given),0.686 µM (active),–
O=[N+]([O-])c1ccccc1-c1ccccc1,inactive,–
CCC1COC(Cn2cncn2)(c2ccc(Cl)cc2Cl)O1 (stereo not given),inactive,–
CCC(OC(C)=O)C(CC(C)NC)(c1ccccc1)c1ccccc1 (stereo not given),19.5 µM (active),–
CCOP(=O)(OCC)Oc1cc(C)nc(C(C)C)n1,inactive,–
Oc1ccc2[nH]cc(CCCCN3CC=C(c4ccccc4)CC3)c2c1,8.41 µM (active),–
CO/N=C(\C(=O)OC)c1ccccc1CO/N=C(\C)c1cccc(C(F)(F)F)c1,34.4 µM (active),–
CC(=O)[O-].CC(=O)[O-].[Co+2],inactive,–
NC1CCC(CC2CCC(N)CC2)CC1 (stereo not given),inactive,–
CCOP(=O)(OCC)Oc1nc(Cl)c(Cl)cc1Cl,60.8 µM (active),–
CCCC[N+]1(C)CCCC1 (tested in a mixture with another compound),inactive,–
Nc1nc(N)nc(Cl)n1,inactive,–
ClCBr,inactive,–
CCCCC(CC)COC(=O)OOC(C)(C)C (stereo not given),inactive,–
CC(C)Br,inactive,–
C=CCBr,inactive,–
COC(=O)c1ccccc1S(=O)(=O)NC(=O)Nc1nc(C)nc(OC)n1,inactive,–
CCOC(=O)Cc1ccccc1,inactive,–
c1ccc2nc(N3CCNCC3)ccc2c1,29.8 µM (active),–
O=Cc1ccccc1,inactive,–
